From PubChem BioAssay AID743287 (Broad Institute, 2014) come the findings set out here.

The structures appear in SMILES notation. Values joined by “and” are separate entries in the source; they are usually repeats but may differ in a detail not shown here. Equal values may be shown once. About 2,300 (0.62%) of roughly 370,000 compounds were called active. The sample holds actives, similar compounds and a random draw of the others, so the mix is not that of the screen. Values without a mark were called inactive.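 How the source made its calls: active means lowest replicate activation of at least 40%, so every replicate reaches that level; inactive means the rest.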

A short description of the experiment: GLuc luminescence reporter in INS-1E cells, primary screen for activators of glucose-dependent secretion of insulin (AID 743287).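 Further: 0% = median of neutral control wells and 100% = median of IBMX positive control wells.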 To be noted: INS-1E GLuc reporter insulin secretion, 2-3 h, at 16.6 µM, hits give high values.
`COc1ccc(CN(C)C[C@H]2Oc3ccc(NS(=O)(=O)c4c(C)noc4C)cc3CC(=O)N([C@H](C)CO)C[C@H]2C)cc1`: the activation was 6.22%.
In the case of `O=C(CNC(=O)c1cc(S(=O)(=O)N2CCOCC2)ccc1N1CCCC1)Nc1ccc(F)c(F)c1`, the activation is -28.2%.
As for `S=C(Cc1ccc(Cl)cc1)N1CCOCC1`, the figure is 9.43%; as for `CN(C)C(=O)c1ccc(-c2ccc(C3[C@@H]4CN(C(=O)Nc5ccccc5)C[C@H]3N4)cc2)cc1` (some centres undefined), -5.33%; as for `NCCCNC(=S)NCCCN(Cc1ccc(Cl)cc1)c1ccc(Br)cn1`, 57.1% (active).
Consider `CN(C)CC(=O)N1CC2(C1)[C@H](c1ccccc1)[C@H](CO)N2C(=O)C1CC1`, for which the activation was 10.8%.
On to `CN(C)CCCNC(=O)C[C@H]1CC[C@H]2[C@@H](COC[C@H](O)CN2CC2CCCCC2)O1`, for which the activation was 1.49%.
As to `COCC(=O)N(C)C[C@H]1Oc2cc(Br)ccc2S(=O)(=O)N([C@H](C)CO)C[C@H]1C`, the activation is 46.1% (active).
Take `Cc1nc(N2[C@H](CO)[C@H](c3ccccc3)[C@H]2CNCC2CCC2)sc1C`: the activation is 2.74%.
For the compound `COc1ccccc1CNC(=O)CCCn1c(=O)c2ccccc2n(CC(=O)NC2CCCC2)c1=O`, the activation is -9.86%.
Take `Cc1nc(-c2ccc([N+](=O)[O-])cc2)c(-c2ccccc2)o1`: the activation is 97.9% (active).
Take `O=C1N[C@H](c2ccccc2)COCc2cn(nn2)CC[C@@H]1Cc1ccc(Cl)cc1`: the activation is 5.93%.
Take `O=C(CCN1C(=O)C2C3C=CC(C3)C2C1=O)Nc1ccccc1F` (centres undefined): the activation was 3.2%.
`O=C(/C=C/c1ccc(Cl)cc1)Nc1ccc(Br)cn1`: the activation was 3.4%.
On to `CSc1ccccc1C(=O)NCc1ccccc1`, for which the activation was -6.59%.
On to `O=C(Nc1ccc(C(F)(F)F)cc1)N1[C@@H]2CNC[C@H]1C2c1ccc(-c2ccncc2)cc1` (some centres undefined), for which the activation was 3.37% and 12.2%.
`CCCC#Cc1ccc2c(c1)O[C@H](CN(C)C(=O)C1CCCCC1)[C@H](C)CN([C@H](C)CO)S2(=O)=O`: the activation was -12.4%.
In the case of `C[C@H](CO)N1C[C@H](C)[C@@H](CN(C)CC2CC2)OCCCC[C@H](C)Oc2ccc(NC(=O)Cc3ccccc3)cc2C1=O`, the activation was 7.71%.
For the compound `C[C@H]1CN([C@@H](C)CO)C(=O)c2cc(NC(=O)C3CCCCC3)ccc2O[C@H]1CN(C)S(=O)(=O)c1cn(C)cn1`, the activation is 17.4%.
The result for `O=C(COC(=O)c1ncc(Cl)c(Cl)c1Cl)NC1CCS(=O)(=O)C1` (centres undefined) reads 53.1% (active); that for `COCCCNC(=O)CCc1nc2cccnc2n1Cc1ccc(OC)cc1`, 10.4%.
Consider `COCC(=O)N(C)C[C@H]1Oc2cc(C#CC3CCCC3)ccc2S(=O)(=O)N([C@H](C)CO)C[C@@H]1C`, for which the activation is -6.72%.
Take `COC(=O)C1=C(C)N(C)C(=S)NC1c1cc(OC)ccc1OC` (centres undefined): the activation is -51%.
The result for `COC(=O)C1=C(C)N(Cc2cccc(C(F)(F)F)c2)C(=NCc2ccccc2)NC1c1ccc(Cl)cc1` (centres undefined) reads 160% (active); that for `Cc1ccc(S(=O)(=O)N(C)C[C@@H]2Oc3c(NC(=O)C4CCCCC4)cccc3C(=O)N([C@H](C)CO)C[C@H]2C)cc1`, -9.86%.
Take `C[C@@H]1CCCCO[C@@H](CN(C)C(=O)CCCN(C)C)[C@@H](C)CN([C@H](C)CO)C(=O)c2cc(NC(=O)CCCN(C)C)ccc2O1`: the activation was 12.7%.
For the compound `CC(C)(C)c1ccc(S(=O)(=O)NC(=O)C2(C)CCN2C(=O)CC2CC2)cc1` (centres undefined), the activation was 7.26%.
As for `COc1ccc(-c2ccccc2[C@H]2[C@@H](CO)N(C(=O)c3cccnc3)[C@H]2C#N)cc1`, the figure is -2.16%.
Consider `C[C@H]1CN([C@@H](C)CO)C(=O)Cc2cc(NC(=O)NC3CCCCC3)ccc2O[C@H]1CN(C)S(=O)(=O)c1ccccc1`, for which the activation was -7.37%.
On to `O=C1c2oc3ccccc3c(=O)c2C(c2cccc(O)c2)N1c1ccccn1` (centres undefined), for which the activation was -8.86%.
Take `COc1ccccc1S(=O)(=O)N[C@@H]1C=C[C@H](CC(=O)NCc2cccc(F)c2)O[C@H]1CO`: the activation was 10.3%.
With `COc1ccc2c3c([nH]c2c1)[C@@H](CO)N(Cc1ccc2c(c1)OCO2)CC31CN(C(=O)Nc2c(C)noc2C)C1`, the activation is 8.95%.
The result for `O=C(O)c1ccc(-n2nc(-c3ccccc3)c3ccccc3c2=O)cc1` reads 65.3% (active).
`CCOC(=O)c1cc(-c2ccc(Cl)s2)nc2c1c(C)nn2C`: the activation was 60% (active).
With `C[C@H](CO)N1C[C@H](C)[C@@H](CN(C)C(=O)Nc2ccnc(N3CCOCC3)c2)OCc2ccccc2-c2c(n(C)c3ccccc23)C1=O`, the activation is -17.9%.
In the case of `CC1CN(C(=S)Nc2ccc(Br)cc2Cl)CC(C)O1` (centres undefined), the activation is -10.5%.
As for `C=CCOc1ccc(/C=N/NC(=O)C(C)Sc2ccccn2)cc1OCC` (centres undefined), the figure is 26.6%; as for `Cc1cccc(-c2ccc(C3[C@@H]4CN(C(=O)Nc5ccc(C(F)(F)F)cc5)C[C@H]3N4)cc2)c1` (some centres undefined), 763% (active).
The result for `CO[C@H]1CN(C)C(=O)c2cc(NC(C)=O)ccc2OC[C@H](C)N(C(=O)CN(C)C)C[C@@H]1C` reads 13.5%; that for `COc1ccccc1CNS(=O)(=O)c1cc(C(=O)NCc2ccccn2)c(Cl)cc1Cl`, 4.38%.
Turning to `Nc1[nH]c(C(=O)c2ccccc2)c(-c2ccc(Br)cc2)c1C(=O)NC1CC1`, the activation is 2.55%.
Take `O=C(C[C@@H]1CC[C@@H]2[C@H](COC[C@H](O)CN2S(=O)(=O)c2ccccc2)O1)N[C@H]1CCN(Cc2ccccc2)C1`: the activation is 4.06%.
The result for `CC(=O)N(C)C[C@@H]1Oc2ccc(NC(=O)NC(C)C)cc2C(=O)N(C)C[C@H]1C` reads 9.69%; that for `CCC(=O)N1[C@@H](CO)[C@@H](c2ccc(C3=CCCC3)cc2)C12CN(C(=O)COC)C2`, 3.86%.
In the case of `O=C1CNC[C@H]2[C@@H](c3ccc(C4=CCCC4)cc3)[C@@H](CO)N12`, the activation was 2.03%.
Consider `O=C(Nc1ccccc1)c1nnsc1S(=O)(=O)c1ccc(Cl)cc1`, for which the activation is 48.4% (active).
Regarding `CN1C(=O)c2cc(NC(=O)Cc3ccccc3)ccc2OC[C@H]2O[C@H](CC(=O)NCc3ccc(Cl)cc3)CC[C@H]21`, the activation is -7.02%.
For the compound `COc1cccc(S(=O)(=O)N2[C@@H]3CNC[C@H]2C3c2ccc(-c3cccc(C(=O)N(C)C)c3)cc2)c1` (some centres undefined), the activation is 11.3% and 0.645%.
Regarding `O=C(CN1CCC(NC(=O)C2CC2)CC1)Nc1ccccc1[N+](=O)[O-]`, the activation is 96.7% (active).
